Over roughly 33,000 sequences, “E-score (dimensionless, -0.5 to 0.5)” has its median near -0.058; the highest 2% begin near 0.35. The list comes from a sample in which the highest values are over-represented; it also holds similar and randomly drawn sequences.
The sequences below were run on MvaT (assay: PBM 8-mer E-score (mean of HK and ME arrays) (E-score (dimensionless, -0.5 to 0.5)); higher = stronger relative binding preference).
How it was run: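 Full-length P. aeruginosa MvaT, with glutathione S-transferase fused to its N-terminus (cloned into pTH6838 by isothermal assembly), was tested by protein binding microarray using a previously described protocol. Two universal double-stranded 60-mer arrays (ME and HK) were used, each with a constant 25-mer primer region and a variable 35-mer region covering all 8-mers. The rank-based 8-mer E-score (-0.5 to 0.5) is the mean of the two arrays, parsed with a custom Python script.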

Sequence	PBM 8-mer E-score
AACTACCA	0.17
TCAATTAA	0.237
ACGCGGCG	-0.275
AAAATAAT	0.422
AACTTAGG	0.182
ATGAATAA	0.368
CTGTAATC	0.0848
CATATAGA	0.187
CCATATTA	0.353
AAAATATG	0.251
AAAGTATT	0.27
TATAAAAA	0.371
ACAATTAA	0.347
ACCGTAGA	-0.0538
AAAAGAGA	0.103
AACCATCA	-0.0905
GTTAATTA	0.415
GGTCCGAA	-0.0643
TAAACTGA	0.205
CTATAAAC	0.223
CTCGCAGC	-0.11
ACAATATG	0.262
ACATATGG	0.145
ATATAGAG	0.351
AGTTAATA	0.406
CATAAATA	0.358

Sequence	PBM 8-mer E-score
AAGTATAT	0.399
ATGTTAAT	0.39
ATGGCCAG	-0.256
AGATTAAT	0.379
AAACTTTC	0.312
TGCTTTAA	0.094
GAGCTGGC	-0.277
CGAGGTAC	-0.301
AAGAGACT	-0.04
TTAAGAAA	0.242
CTTCTTTC	0.015
ATCAGGCA	-0.0666
CTGTGTGC	0.0347
GACATAGA	0.0048
AGTACCGC	-0.108
AAATACTA	0.383
TTGTACAA	0.161
TGTCCCAA	0.187
GCTAGGAA	-0.167
GTATTAAC	0.39
ATTCCTCA	0.129
CCGAATAG	-0.0201
TAAGTTAA	0.426
AAGATTAT	0.286
CAGTTCAC	-0.0234
AAATAAGT	0.38

Sequence	PBM 8-mer E-score
CCCGGGCG	-0.302
CGACTCAA	-0.0083
ATTACTCG	0.169
ACATAAAT	0.301
AGTTTAAC	0.244
AACTAATT	0.401
CACTGCTC	-0.18
AGTTAAAG	0.209
ATATATCA	0.427
TTAAAAAA	0.305
ACTACGAG	0.0492
AATCTTGT	0.0955
ACCTTATA	0.266
AAATTCAA	0.226
CTTTTAAC	0.314
GAATATCC	0.0901
AAGTTATT	0.415
CCGGCGCA	-0.0431
AGGATAAA	0.22
CAAAAATA	0.287
CTATAATC	0.295
AATTATTA	0.438
AATACGGG	-0.0239
AGTTTAAG	0.257
ATTAAAAG	0.393
GTAATAGA	0.164

Sequence	PBM 8-mer E-score
ACTACTTC	0.117
AATCGAAC	0.176
TAAATGTA	0.359
ACCAGACG	-0.141
ACAATCAC	0.00599
ATGGCACA	-0.0727
AAGGACGT	-0.149
CCCGGCCC	-0.325
GCGATTCC	-0.0999
AGCGTTGA	-0.0483
AGATTATC	0.255
ATCTTTAG	0.14
AGTTTAAA	0.378
AATAATTC	0.344
TGCAGGCA	-0.0892
GACTAATA	0.297
AGACCTCG	-0.132
ATCTATAC	0.138
AGACAGGA	-0.156
AGCTGGCC	-0.255
AAAGTAAT	0.373
AGTATATC	0.259
ACGCAGGC	-0.282
CTGCGCAA	-0.0818
CCGAGCGC	-0.231
ATAATAGC	0.362

Sequence	PBM 8-mer E-score
CTTGGACA	-0.17
AAAGTATG	0.216
AGTAAATC	0.0898
CGCAAGTA	0.195
ACATATAG	0.264
AGCTGAGC	-0.262
ACAAATTG	0.137
CCGTTCGC	-0.222
ATACATAC	0.319
GATAAGAA	0.121
CTACATTA	0.241
CCTGCACG	-0.224
ATTTATAG	0.342
GACTATTA	0.305
GAATAAAA	0.354
GGATAAAA	0.265
GAAGTATA	0.263
ATATAAAT	0.45
GGAGTCAA	-0.134
CGGTAAGC	-0.0976
GTATTACA	0.224
ATTTCGTC	0.0525
GAATCGCC	-0.206
GGACGTTA	-0.103
GCTATACA	0.135
GACTTCAA	0.0947

Sequence	PBM 8-mer E-score
GCCGACTA	-0.209
AACCTTTA	0.192
AACAATTG	0.217
CCTCACCC	-0.165
GAATATTC	0.349
GCTATTTA	0.252
ATCAAGGC	-0.14
CTTAAATC	0.0452
AAAATTGT	0.269
CAATATAG	0.331
CACATACA	0.242
AAACTTAC	0.306
ACGTAATA	0.29
TGACTGCA	-0.107
AGATACTA	0.143
ATTTAATC	0.346
GTTATATA	0.456
CTTTATAC	0.264
CTGTTAAC	0.141
CCTATAAA	0.211
GGGTGCGA	-0.091
GCCTCCCC	-0.263
ATATTAAA	0.466
ACTATAAT	0.436
AATTTTTA	0.34
AGATATTA	0.412

Sequence	PBM 8-mer E-score
ACATTATG	0.249
AAATTACT	0.308
GGATATAA	0.307
ATGATCAC	-0.0926
AACTAGTT	0.392
GTAAATTA	0.391
AGATAATG	0.295
CGTTAGCA	-0.0988
ATAGTTTA	0.35
CTCAATTA	0.234
ACTTAGAG	0.106
AAAAATGT	0.0973
GGTCGCGA	-0.238
CAATATCA	0.304
ATTAACTA	0.339
CATACTAA	0.198
TCTATAAA	0.103
AGCATATA	0.383
GCAACGAC	-0.141
ATAAGTTC	0.368
CTAATGCA	-0.0396
AAATTACG	0.256
TCAAACGA	0.0344
ATCTGCTA	0.109
GCAGGACC	-0.179
CTGCTGTC	-0.222

Sequence	PBM 8-mer E-score
GTAAGTAA	0.207
CACTTTAA	0.274
GAGCCGAC	-0.262
CCGTAGGA	-0.216
CTATTAGC	0.136
CTATTAAA	0.283
AATTATCG	0.336
ATCTCATA	-0.00882
ATAAGTTA	0.441
ACTAGTAA	0.24
CTAGGCCA	-0.211
AACTGGGG	-0.149
ATATAGAC	0.224
CTAACTAA	0.286
AATTAAAC	0.382
CGCACGTA	-0.1
GCATACTA	0.186
AATATCAC	0.407
CCATATAG	0.084
CTATGTTA	0.278
GTACATTA	0.308
ATCATAAA	0.308
GGATACGA	0.0766
AAATATTG	0.306
AACTAGTG	0.19
AATCCCCG	-0.164

Sequence	PBM 8-mer E-score
CGGTACCG	-0.0831
ATTATGTG	0.261
CTCGTCGC	-0.208
AATAAACT	0.293
ATAAAAAT	0.293
AATTTGGC	0.161
ATATACGC	0.291
ATAATATG	0.435
AATTCTGA	0.0908
ACTTTAAA	0.404
ACCAGGAG	-0.239
AGAATAAG	0.252
AAGAAATT	0.26
CTATACTA	0.156
ATCCTGGA	0.0568
ATTATTAA	0.446
ATATACAT	0.365
GGGAACAC	-0.198
TAATTAAA	0.447
AGTAATAA	0.327
AACTACGG	0.0587
CCTACTTA	0.251
